Screening results deposited in PubChem BioAssay by Johns Hopkins Ion Channel Center.
KCNQ2 enhance: enhances the rat KCNQ2 potassium channel | B-score at 10 µM | CHO-K1 KCNQ2, FluxOR thallium flux fluorescence; stronger effect = higher value | hit rate 0.54% among 310,000 | AID 2239 | O88943;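 active = fluorescence ratio B-score at least 3 SD of library B-scores, with initial fluorescence B-score within 3 of them, cut at about 5.3 in these data; same plate scores as AID 2156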;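 note: B-score of peak minus minimum over baseline fluorescence ratio after K+ and Tl+ stimulus; positive B-score means potentiation of KCNQ2 with more thallium influx and brighter signal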
KCNQ2 inh: inhibitors of rat KCNQ2 potassium channel. O88943. CHO-K1 KCNQ2, FluxOR thallium flux, 20 min; stronger effect = lower value. B-score at 10 µM. hit rate 1.1% among 310,000. AID 2156;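 active = fluorescence ratio B-score at most minus 3 library SDs, with starting brightness B-score within 2 library SDs, cut at about -5.5 in these data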
KCNQ2 inh conf: confirmation of rat KCNQ2 potassium channel inhibitors; hit rate 57% among 1,000; activity change, negative = inhibition, % at 10 µM; KCNQ2-expressing cells, thallium flux, inhibition; stronger effect = lower value; shares compounds with KCNQ2 inh
KCNQ1 spec: selectivity of KCNQ2 inhibitors against human KCNQ1; shares compounds with KCNQ2 inh; KCNQ1-expressing cells, FluxOR thallium flux fluorescence; stronger effect = lower value; activity change, negative = inhibition, % at 10 µM; hit rate 15% among 1,000; AID 493026;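 active = activity change at least 3 SD of negative controls below their mean in both duplicate wells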;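 note: CHO cells stably transfected with KCNQ1 and depolarized by potassium stimulus; peak minus minimum fluorescence over baseline after thallium addition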
Target sequence (P51787 whole entry, looked up): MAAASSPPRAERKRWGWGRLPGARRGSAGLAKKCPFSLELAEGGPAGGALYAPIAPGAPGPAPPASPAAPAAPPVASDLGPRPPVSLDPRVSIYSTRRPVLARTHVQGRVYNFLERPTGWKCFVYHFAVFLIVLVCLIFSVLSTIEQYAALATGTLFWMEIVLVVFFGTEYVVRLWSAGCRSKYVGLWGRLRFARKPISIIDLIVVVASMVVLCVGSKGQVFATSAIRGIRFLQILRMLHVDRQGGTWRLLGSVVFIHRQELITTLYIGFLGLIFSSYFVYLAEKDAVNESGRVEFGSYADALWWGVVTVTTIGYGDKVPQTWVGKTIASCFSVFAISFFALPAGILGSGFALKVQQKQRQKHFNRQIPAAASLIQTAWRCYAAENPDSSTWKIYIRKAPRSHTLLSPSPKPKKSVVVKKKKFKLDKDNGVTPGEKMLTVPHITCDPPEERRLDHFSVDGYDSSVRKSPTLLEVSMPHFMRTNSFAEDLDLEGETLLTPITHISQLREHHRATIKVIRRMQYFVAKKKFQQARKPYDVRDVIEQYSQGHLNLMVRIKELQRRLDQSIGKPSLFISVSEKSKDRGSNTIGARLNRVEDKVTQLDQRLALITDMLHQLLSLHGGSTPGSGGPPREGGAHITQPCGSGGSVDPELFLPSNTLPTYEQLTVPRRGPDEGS
CHO Tl ctr: KCNQ2 inhibitor counter-screen hit in parental CHO cells. hit rate 14% among 1,000. shares compounds with KCNQ2 inh. AID 493029. activity change, % at 10 µM. thallium flux counter-screen; stronger effect = lower value
KCNQ2 inh confirm: blocks rat KCNQ2 current in automated patch clamp; shares compounds with KCNQ2 inh; KCNQ2-expressing cells; calls only at 10 µM; hit rate 49% among 550; AID 588531
Hits are given with their value. Sampled rows, rich in hits. Any-hit rate of the full collection: about 1.6%. Unless noted, the rule behind the calls is not given here.

Results for COc1ccc(NC(=O)c2nc(C)n(-c3ccc([N+](=O)[O-])cc3)n2)cc1 ?
KCNQ2 enhance: inactive; KCNQ2 inh: inactive

Results for COc1ccc(/C=C2\SC(=N)N(c3nccs3)C2=O)cc1OC ?
KCNQ2 enhance: inactive; KCNQ2 inh: inactive

How did CCOC(=O)Cc1csc(NC(=S)NC(=O)c2ccccc2)n1 do in these assays?
KCNQ2 inh: inactive

How did C=CCSc1nc(N)c(C#N)c(-c2ccc(C)cc2)c1C#N do in these assays?
KCNQ2 inh: inactive

How did C/C(=N\NC(=O)c1c(Cl)cnn1C)c1ccc(NC(=O)c2ccncc2)cc1 do in these assays?
KCNQ2 enhance: inactive; KCNQ2 inh: inactive

What do the screens show for `CCOC(=O)N1CCC(N(CCOC)C(=O)Nc2ccc(Cl)c(Cl)c2)CC1`?
KCNQ2 enhance: inactive; KCNQ2 inh: -9.4; KCNQ2 inh conf: -25%; KCNQ1 spec: inactive; CHO Tl ctr: inactive

How did CC(=O)N1CC(C)Oc2ccc(S(=O)(=O)Nc3ccc(Cl)cn3)cc21 (configuration not stated) do in these assays?
KCNQ2 inh: inactive

What do the screens show for `CC(C)(C)OC(=O)N1CCC[C@H]1c1nnc(SCc2c(F)cccc2Cl)o1`?
KCNQ2 inh: inactive

Results for CC(=O)C(Cc1ccccc1)NC(=O)CN1CCc2ccccc2C1 (configuration not stated) ?
KCNQ2 inh: inactive

Results for CCOCCCn1c(C)nc2c(c1=O)c1nc3ccccc3nc1n2CCC1=CCCCC1 ?
KCNQ2 enhance: inactive; KCNQ2 inh: -5.75

Results for Cc1ccnc2nc(C(=O)OCCOc3ccc(F)cc3)nn12 ?
KCNQ2 enhance: inactive; KCNQ2 inh: inactive

Results for Cc1cccc(OCc2nnc(SCC(=O)N3c4ccccc4CCc4ccccc43)o2)c1 ?
KCNQ2 enhance: inactive; KCNQ2 inh: -7.3; KCNQ2 inh conf: inactive; KCNQ1 spec: inactive; CHO Tl ctr: inactive

How did CC(C)C[C@H](NC(=O)N1CCn2c1nc1ccccc12)C(=O)NCc1ccccc1 do in these assays?
KCNQ2 enhance: inactive; KCNQ2 inh: -6.7; KCNQ2 inh conf: inactive; KCNQ1 spec: inactive; CHO Tl ctr: inactive

What do the screens show for `Cc1cc(Cl)ccc1NC(=O)CSc1nnc(Cc2cccs2)n1Cc1ccco1`?
KCNQ2 enhance: inactive; KCNQ2 inh: -6.3

What do the screens show for `Cc1ccccc1Nc1nc(N)c2ccccc2n1`?
KCNQ2 enhance: inactive; KCNQ2 inh: inactive

What do the screens show for `COC(=O)c1ccc(C(=O)NN)cc1`?
KCNQ2 inh: inactive

How did CCCCN(CC)CCNC(=O)c1cc2c(-c3ccc(Cl)cc3)nn(C)c2s1 do in these assays?
KCNQ2 enhance: inactive; KCNQ2 inh: -8.4; KCNQ2 inh conf: -35%; KCNQ1 spec: inactive; CHO Tl ctr: inactive; KCNQ2 inh confirm: inactive

What do the screens show for `COC(=O)[C@@H](NC(=O)NC1CCCc2ccccc21)C(C)C` (some centres not stated)?
KCNQ2 enhance: inactive; KCNQ2 inh: -7.2; KCNQ2 inh conf: inactive; KCNQ1 spec: inactive; CHO Tl ctr: inactive

How did Cc1ccc(-n2c(C)cc(C(=S)N3CCOCC3)c2C)cc1C do in these assays?
KCNQ2 enhance: inactive; KCNQ2 inh: -7.4

Results for FC(F)(F)c1cc(-c2cccs2)nc2nc(N3CCOCC3)sc12 ?
KCNQ2 inh: inactive

What do the screens show for `O=C(O)C1=C[C@H](c2cccs2)C[C@H](OCc2ccc(CO)cc2)O1`?
KCNQ2 enhance: inactive; KCNQ2 inh: inactive

Results for Cc1ccc(C(=O)NNS(=O)(=O)c2ccc(F)cc2)cc1 ?
KCNQ2 inh: inactive

How did CC1CCN(C(=O)Cn2c(=O)n(Cc3ccc4c(c3)OCO4)c(=O)c3ccccc32)CC1 do in these assays?
KCNQ2 enhance: inactive; KCNQ2 inh: -7.2; KCNQ2 inh conf: -31%; KCNQ1 spec: inactive; CHO Tl ctr: inactive; KCNQ2 inh confirm: active
